Source: PubChem BioAssay AID1159580 (chemical genetic matrix, 2015)
“And” between values parts separate entries of the source, which are not always exact repeats. Equal values may be shown once. The whole screen tested about 5,500 compounds, of which about 2,000 (36%) were called active. Not shown: some 18% with an inconclusive outcome. Rule as the data show it: active = normalized growth mostly below about 0.91 (no sharp cut-off); inconclusive = no clear call, values can overlap the other calls; inactive = mostly above about 0.92. The list shows a part of the results.

Assay: chemical genetic growth profiling, strain panel (AID 1159580);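 also: tested at 20 µM; growth read once vehicle control cultures reached saturation at 30 °C; 1 = growth at the plate median or of vehicle wells; lower values mean less growth of the strain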
Conditions: S. cerevisiae deletion strains, growth OD

Measured: normalized growth

O=c1c(-c2ccc(O)cc2)coc2cc(O)cc(O)c12
inactive: locus YAL013W, strain DEP1, hits give low values 1.03 | locus YAL021C, strain ccr4, hits give low values 1.01 | locus YAL026C, strain drs2, hits give low values 1.02 | locus YAL030W, strain snc1, hits give low values 1.01 | locus YAL040C, strain CLN3, hits give low values 0.968 | locus YBL061C, strain skt5, hits give low values 1.01 | locus YBR009C, strain hhf1, hits give low values 1.01 | locus YBR021W, strain FUR4, hits give low values 1 | locus YBR023C, strain chs3, hits give low values 1.01 | locus YBR171W, strain sec66, hits give low values 1.01 | locus YBR229C, strain ROT2, hits give low values 1.02 | locus YBR231C, strain swc5, hits give low values 1.01 | locus YBR279W, strain paf1, hits give low values 1 | locus YCL011C, strain gbp2, hits give low values 1.01 | locus YCL016C, strain dcc1, hits give low values 1.01 | locus YCL029C, strain bik1, hits give low values 1.03 | locus YCL061C, strain MRC1 (second series), hits give low values 1 | locus YCL061C, strain MRC1, hits give low values 1 | locus YCL069W, strain vba3, hits give low values 1.02 | locus YCR088W, strain abp1, hits give low values 1.02 | locus YDL005C, strain med2, hits give low values 1 | locus YDL035C, strain GPR1, hits give low values 1.07 | locus YDL040C, strain nat1, hits give low values 1.01 | locus YDL074C, strain BRE1, hits give low values 1.14 | locus YDL101C, strain DUN1, hits give low values 1.03 | locus YDL185W, strain tfp1, hits give low values 1.02 | locus YDL192W, strain arf1, hits give low values 1.04 | locus YDR001C, strain nth1, hits give low values 1.01 | locus YDR069C, strain doa4, hits give low values 1.01 | locus YDR101C, strain arx1, hits give low values 1 | locus YDR137W, strain rgp1, hits give low values 0.983 | locus YDR150W, strain NUM1, hits give low values 0.996 | locus YDR159W, strain sac3, hits give low values 1.02 | locus YDR162C, strain NBP2, hits give low values 1.04 | locus YDR195W, strain ref2 1.03 | locus YDR297W, strain sur2, hits give low values 1.01 | locus YDR318W, strain mcm21, hits give low values 1.02 | locus YDR334W, strain swr1, hits give low values 0.989 | locus YDR335W, strain msn5, hits give low values 1.02 | locus YDR363W, strain ESC2, hits give low values 0.994 | locus YDR388W, hits give low values 1.03 | locus YDR392W, strain spt3, hits give low values 0.989 | locus YDR502C, strain sam2, hits give low values 1.02 | locus YEL003W, strain gim4, hits give low values 1.01 | locus YEL037C, strain rad23, hits give low values 1.01 | locus YEL061C, strain CIN8 (second series), hits give low values 1.01 | locus YER002W, strain NOP16, hits give low values 0.996 | locus YER015W, strain faa2, hits give low values 1.01 | locus YER016W, strain bim1, hits give low values 1.01 | locus YER110C, hits give low values 1.04 | locus YER111C, strain swi4, hits give low values 1.03 | locus YER155C, strain BEM2 (second series), hits give low values 1.02 | locus YER155C, strain BEM2, hits give low values 1.03 | locus YER167W, strain BCK2, hits give low values 1.03 | locus YFR010W, strain ubp6, hits give low values 0.995 | locus YGL078C, strain dbp3, hits give low values 1.03 | locus YGL086W, strain mad1, hits give low values 1.01 | locus YGL167C, strain pmr1, hits give low values 1.01 | locus YGL173C, strain kem1, hits give low values 1.01 | locus YGL227W, strain vid30, hits give low values 1.01 | locus YGL240W, strain doc1, hits give low values 1.01 | locus YGL248W, strain PDE1, hits give low values 1.07 | locus YGL253W, strain hxk2, hits give low values 1 | locus YGR078C, strain PAC10, hits give low values 1.06 | locus YGR135W, strain pre9, hits give low values 1.05 | locus YGR252W, strain gcn5, hits give low values 0.958 | locus YHR013C, strain ard1, hits give low values 1.03 | locus YHR027C, strain rpn1, hits give low values 1.01 | locus YHR030C, strain SLT2, hits give low values 0.984 and 1.04 | locus YHR079C, strain IRE1 (second series), hits give low values 1.02 | locus YHR079C, strain IRE1, hits give low values 1.01 | locus YHR094C, strain hxt1, hits give low values 1.04 | locus YHR129C, strain ARP1, hits give low values 1.05 | locus YHR142W, strain chs7, hits give low values 0.991 | locus YHR200W, strain rpn10, hits give low values 1.02 | locus YIL066C, strain RNR3, hits give low values 1.05 | locus YIL073C, strain SPO22, hits give low values 1.13 | locus YIL125W, strain kgd1, hits give low values 1.03 | locus YIR030C, strain dcg1, hits give low values 1.03 | locus YJL092W, strain hpr5, hits give low values 1.01 | locus YJL095W, strain BCK1 (second series), hits give low values 1.01 | locus YJL095W, strain BCK1, hits give low values 1.11 and 1.05 | locus YJL115W, strain asf1, hits give low values 0.999 | locus YJL129C, strain trk1, hits give low values 0.997 | locus YJL134W, strain LCB3, hits give low values 1.03 | locus YJL154C, strain vps35, hits give low values 1 | locus YJL164C, strain tpk1, hits give low values 0.95 | locus YJL166W, strain qcr8, hits give low values 1 | locus YJL168C, strain set2, hits give low values 1.03 | locus YJL187C, strain SWE1 (second series), hits give low values 1.05 | locus YJL187C, strain SWE1, hits give low values 1 | locus YJR066W, strain TOR1, hits give low values 0.999 | locus YKL009W, strain mrt4, hits give low values 1.04 | locus YKL068W, hits give low values 1 | locus YKL085W, strain MDH1 (second series), hits give low values 1.02 | locus YKL085W, strain MDH1, hits give low values 1.02 | locus YKL160W, strain elf1, hits give low values 1 | locus YKL190W, strain CNB1, hits give low values 1.02 | locus YKR001C, strain vps1, hits give low values 1.03 | locus YKR026C, strain gcn3, hits give low values 1.02 | locus YKR091W, strain srl3, hits give low values 1.01 | locus YLL001W, strain dnm1, hits give low values 1.02 | locus YLL026W, hits give low values 1.02 | locus YLL041C, strain sdh2, hits give low values 1 | locus YLR027C, strain aat2, hits give low values 1.01 | locus YLR039C, strain RIC1, hits give low values 1.21 | locus YLR058C, strain SHM2, hits give low values 1.05 | locus YLR102C, strain apc9, hits give low values 1.03 | locus YLR113W, strain HOG1, hits give low values 1.07 | locus YLR221C, strain rsa3, hits give low values 1 | locus YLR258W, strain gsy2, hits give low values 1.01 | locus YLR262C, strain YPT6 (second series), hits give low values 1.01 | locus YLR268W, strain sec22, hits give low values 1.03 | locus YLR320W, strain mms22, hits give low values 1 | locus YLR342W, strain FKS1, hits give low values 1.01 | locus YLR357W, strain rsc2, hits give low values 0.987 | locus YLR370C, strain arc18, hits give low values 1.01 | locus YLR371W, strain rom2, hits give low values 1.06 | locus YLR384C, strain iki3, hits give low values 1.02 | locus YLR418C, strain cdc73, hits give low values 1.05 | locus YML016C, strain PPZ1, hits give low values 1.03 | locus YML032C, strain rad52, hits give low values 1.02 | locus YML120C, strain ndi1, hits give low values 1.02 | locus YML124C, strain tub3, hits give low values 1.02 | locus YMR058W, strain fet3, hits give low values 1.01 | locus YMR078C, strain ctf18, hits give low values 1.03 | locus YMR125W, strain sto1, hits give low values 1.01 | locus YMR129W, hits give low values 1.01 | locus YMR205C, strain PFK2, hits give low values 1.02 | locus YMR223W, strain ubp8, hits give low values 1.03 | locus YMR231W, strain pep5, hits give low values 1 | locus YMR263W, strain SAP30, hits give low values 1.03 | locus YMR307W, strain GAS1, hits give low values 1.17 and 0.992 | locus YNL067W, strain RPL9B, hits give low values 1.03 | locus YNL071W, strain lat1, hits give low values 1.02 | locus YNL128W, strain TEP1, hits give low values 1.06 | locus YNL175C, strain NOP13, hits give low values 1.01 | locus YNL183C, strain NPR1, hits give low values 0.993 | locus YNL197C, strain WHI3, hits give low values 1.01 | locus YNL209W, strain ssb2, hits give low values 0.996 | locus YNL224C, strain SQS1, hits give low values 1 | locus YNL233W, strain BNI4, hits give low values 1.08 | locus YNL248C, strain rpa49, hits give low values 0.999 | locus YNL250W, strain rad50, hits give low values 1.04 | locus YNL271C, strain bni1, hits give low values 1.02 | locus YNL298W, strain CLA4, hits give low values 1.04 | locus YNL307C, strain MCK1, hits give low values 1.06 | locus YNL322C, strain KRE1 (second series), hits give low values 1.01 | locus YNL322C, strain KRE1, hits give low values 0.996 | locus YNR049C, strain mso1, hits give low values 1.01 | locus YNR052C, strain pop2, hits give low values 1.05 | locus YOL006C, strain TOP1, hits give low values 1.26 | locus YOL012C, strain htz1 0.919 | locus YOL147C, strain pex11, hits give low values 1.01 | locus YOR001W, strain rrp6, hits give low values 1.01 | locus YOR061W, strain CKA2, hits give low values 1.04 | locus YOR069W, strain VPS5, hits give low values 1.03 | locus YOR070C, strain gyp1, hits give low values 1 | locus YOR080W, strain dia2, hits give low values 1.01 | locus YOR083W, strain WHI5 (second series), hits give low values 1.03 | locus YOR083W, strain WHI5, hits give low values 0.997 | locus YOR106W, strain vam3, hits give low values 0.977 | locus YOR136W, strain idh2, hits give low values 1.03 | locus YOR144C, strain elg1, hits give low values 1.02 | locus YOR184W, strain ser1, hits give low values 1 | locus YOR231W, strain MKK1, hits give low values 1.04 | locus YOR265W, strain rbl2, hits give low values 1.01 | locus YOR270C, strain vph1, hits give low values 0.982 | locus YOR290C, strain snf2, hits give low values 0.989 | locus YOR316C, strain cot1, hits give low values 1.02 | locus YPL051W, strain arl3, hits give low values 0.989 | locus YPL055C, strain LGE1, hits give low values 1.08 and 1.02 | locus YPL078C, strain atp4, hits give low values 1.01 | locus YPL106C, strain sse1, hits give low values 1.02 | locus YPL240C, strain hsp82, hits give low values 0.992 | locus YPL241C, strain CIN2, hits give low values 1 | locus YPL256C, strain CLN2, hits give low values 1.05 | locus YPR119W, strain clb2, hits give low values 1.03 | locus YPR141C, strain kar3, hits give low values 1.02 | locus YPR163C, strain tif3, hits give low values 1.04 | locus YPR167C, strain met16, hits give low values 1.03 | strain wtn01, hits give low values 1.02
